Assay results published in PubChem BioAssay AID651640 (Broad Institute, 2012).
Values joined by “and” are separate entries in the source; they are usually repeats but may differ in a detail not shown here. Identical values can stand only once. Screen size: about 350,000 compounds; about 6,000 (1.7%) were called active. Another 5% or so got no clear call; they are omitted. Cut-off read from the data, not from the text of the source: active = CPE inhibition above about 20% (passing the limit was not always enough); inconclusive = no clear call, values can overlap the other calls; tested in BHK-21 cells. The full list was thinned out, with actives kept by preference. Some structures have more than one record in an assay (separate samples or runs), and their calls can disagree.

Assay: inhibitors of DENV2 cytopathic effect, primary screen, cell-based, plate reader, single concentration (AID 651640);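 note: 0% = median of neutral control wells and 100% = median of positive control wells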
Conditions: DENV2-infected cells, cytopathic effect rescue, at 9.99 µM, stronger effect = higher value

| SMILES | CPE inhibition |
| --- | --- |
| C[C@@H]1CN([C@H](C)CO)C(=O)c2cc(C#CCC3CCCC3)cnc2O[C@H]1CN(C)C(=O)c1cnccn1 | 4.48% (inactive) |
| COCCN1C(=O)N[C@@H](CCc2ccccc2)[C@H](C(C)=O)[C@H]1C | -5.61% (inactive) |
| O=C(CN1CCOCC1)N[C@@H]1CC[C@H](CCNS(=O)(=O)c2ccccc2F)O[C@H]1CO | 28.5% (active) |
| CO[C@@H]1CN(C)C(=O)c2cc(NC(=O)C3CC3)ccc2OC[C@H](C)N(C(=O)c2ccccc2F)C[C@H]1C | -0.841% (inactive) |
| Cc1cccc(-c2ccc(C3[C@H]4CNC[C@@H]3N4S(=O)(=O)c3ccccc3F)cc2)c1 (stereo partly specified) | -1.96% (inactive) and 22.1% (active) |
| C[C@H]1CN([C@@H](C)CO)C(=O)c2cccc(NC(=O)C3CCOCC3)c2O[C@@H]1CN(C)C | 39.5% (active) |
| C[C@@H]1CN([C@H](C)CO)C(=O)c2cc(NS(C)(=O)=O)ccc2O[C@@H]1CN(C)S(C)(=O)=O | -0.244% (inactive) |
| CCC(C(=O)NC(C)(C)C)n1c(-c2ccccc2)nc2ccccc21 (stereo unspecified) | -20.3% (inactive) |
| O=C(C[C@H]1C[C@@H]2c3cc(NC(=O)CC4CC4)ccc3O[C@@H]2[C@@H](CO)O1)NCc1cc(F)ccc1F | -1.05% (inactive) |
| COc1cccc(C(=O)N2C[C@@H]3[C@H](c4ccccc42)[C@H](CO)N3Cc2ccccc2F)c1 | 6.58% (inactive) |
| COc1ccc(NC(=O)N(C)C[C@H]2Oc3ccc(NS(=O)(=O)c4cccs4)cc3C(=O)N([C@@H](C)CO)C[C@H]2C)cc1 | -6.98% (inactive) |
| CN1CCN(C(=O)C[C@H]2CC[C@H]3[C@@H](COC[C@H](O)CN3CC3CCOCC3)O2)CC1 | -5% (inactive) |
| CO[C@H]1CN(C)C(=O)c2ccc(NC(=O)c3cccc(F)c3)cc2OC[C@@H](C)N(C(C)=O)C[C@@H]1C | -2.36% (inactive) |
| Cc1ccccc1NC(=O)Cc1nc(COC(=O)c2cccnc2Cl)cs1 | 5.7% (inactive) |
| C[C@@H]1CN([C@H](C)CO)C(=O)c2cccc(NC(=O)CCCCCC(=O)Nc3ccccc3N)c2O[C@H]1CN(C)Cc1ccc(Oc2ccccc2)cc1 | -13.3% (inactive) |
| C[C@@H]1CN([C@H](C)CO)C(=O)c2cc(NC(=O)CCN3CCOCC3)ccc2O[C@H]1CN(C)Cc1ccc(Oc2ccccc2)cc1 | 25.3% (active) |
| CC(C)c1nc(CNC(=O)CC2C(=O)NCCN2Cc2cccc(F)c2F)cs1 (stereo unspecified) | -4.34% (inactive) |
| CCC(=O)N(C)C[C@@H]1Oc2cc(C#C[C@H](C)O)ccc2S(=O)(=O)N([C@H](C)CO)C[C@@H]1C | 8.89% (inactive) |
| C[C@@H]1CN([C@H](C)CO)S(=O)(=O)c2ccc(-c3ccncc3)cc2O[C@@H]1CN(C)C(=O)CN(C)C | -2.24% (inactive) |
| Cc1cc(C)n(CCNS(=O)(=O)c2ccc(Cl)cc2)n1 | 8.8% (inactive) |
| CCNC(=O)C[C@@H]1CC[C@H]2[C@@H](COc3ccc(NC(=O)Cc4cccs4)cc3C(=O)N2C)O1 | -0.188% (inactive) |
| COc1ccc(-c2ccc([C@@H]3[C@@H](CO)N4CCCCN(C(=O)NC(C)C)C[C@H]34)cc2)cc1 | 63.6% (active) |

| SMILES | CPE inhibition |
| --- | --- |
| C[C@H](CO)N1C[C@H](C)[C@H](CN(C)C)Oc2ccc(NC(=O)Cc3ccccc3)cc2CC1=O | 9.5% (inactive) |
| CS(=O)(=O)N1CC2(C1)[C@H](c1ccccc1)[C@@H](CO)N2C(=O)c1ccccc1 | 0.143% (inactive) |
| CCCCN(C(C)=O)c1ccc2c(c1)C1CC2CCN1Cc1ccccc1 (stereo unspecified) | 42.3% (active) |
| CC(C)NC(=O)N(C)C[C@@H]1Oc2ccc(NC(=O)Cn3cnnn3)cc2CC(=O)N([C@H](C)CO)C[C@H]1C | -6.63% (inactive) |
| C=C[C@H](OC)[C@@H](O)c1ccc(OC)c(O)c1 | -1.37% (inactive) |
| CCC(=O)N1C[C@@H](C)[C@@H](OC)CN(C)C(=O)c2ccc(NC(=O)C3CCCCC3)cc2OC[C@@H]1C | -0.243% (inactive) |
| C[C@H]1CN([C@@H](C)CO)C(=O)c2cc(N(C)C)ccc2O[C@@H]1CN(C)Cc1ccccc1 | 1.9% (inactive) |
| C[C@H](CO)N1C[C@H](C)[C@H](CN(C)Cc2ccncc2)Oc2cc(-c3cncnc3)ccc2S1(=O)=O | -6.89% (inactive) |
| COc1ccc(C(=O)NCCCN2CCOCC2)cc1Br | 8.89% (inactive) |
| C[C@@H]1CN([C@H](C)CO)C(=O)c2cc(C#CC3(O)CCCC3)cnc2O[C@H]1CN(C)C(=O)C1CCC1 | 35.8% (active) |
| CCOC(=O)N1CCN(Cc2nc3cc(NC(=O)CC)ccc3n2CC)CC1 | 38.6% (active) |
| C[C@H](CO)N1C[C@H](C)[C@H](CN(C)C(=O)C2CCC2)Oc2ncc(C#CCc3ccccc3)cc2C1=O | -7.04% (inactive) |
| COC(=O)CN1C(=O)[C@H]2[C@@H](C3CC3)N3C(=O)CN(Cc4ccc(-c5ccccc5)cc4)C(=O)[C@@]3(Cc3ccccc3)[C@H]2C1=O | 3.26% (inactive) |
| O=C(NCc1ccccc1)[C@@H]1CCCN1C(=O)[C@H]1CCCN1C(=O)c1cccc(Cl)c1 | -9.03% (inactive) |
| COc1ccc(C#Cc2cnc3c(c2)C(=O)N([C@H](C)CO)C[C@H](C)[C@@H](CN(C)C)O3)cc1 | 19.9% (inactive) |
| Cc1ccccc1S(=O)(=O)N1[C@@H](c2cccc(Cl)c2)C(C(=O)O)=CC[C@H]1c1ccc(Cl)cc1 | 6.18% (inactive) |
| COc1ccccc1NC(=O)N1C[C@@H]2[C@H](c3ccccc31)[C@H](CO)N2CC1CCOCC1 | 16.7% (inactive) |
| C[C@@H]1CN([C@@H](C)CO)C(=O)Cc2cc(NC(=O)Cc3ccccc3)ccc2O[C@@H]1CN(C)C(=O)Nc1ccc2c(c1)OCO2 | -7.53% (inactive) |
| CCOc1ncccc1C(=O)Nc1ccc(S(=O)(=O)Nc2nc(C)cc(C)n2)cc1 | -5.45% (inactive) |
| COc1ccccc1NC(=O)N(C)C[C@H]1Oc2cc(Br)ccc2S(=O)(=O)N([C@H](C)CO)C[C@@H]1C | 10.7% (inactive) and 3.12% (inactive) |
| CO[C@@H]1CN(C)C(=O)c2ccc(NC(=O)Nc3ccccc3)cc2OC[C@H](C)N(C(=O)CC2CC2)C[C@@H]1C | -5.7% (inactive) |
